Measured values reported in the supplement of paper PMC3334620.
Whole data set: some 33,000 sequences, median “E-score (-0.5 to 0.5)” near -0.0014, cut for the highest 2% near 0.25. The sample holds the highest values, similar sequences and a random draw of the others, so the mix is not that of the screen.

Target: T1, Cad1 (UniProt P24813)
T1 sequence: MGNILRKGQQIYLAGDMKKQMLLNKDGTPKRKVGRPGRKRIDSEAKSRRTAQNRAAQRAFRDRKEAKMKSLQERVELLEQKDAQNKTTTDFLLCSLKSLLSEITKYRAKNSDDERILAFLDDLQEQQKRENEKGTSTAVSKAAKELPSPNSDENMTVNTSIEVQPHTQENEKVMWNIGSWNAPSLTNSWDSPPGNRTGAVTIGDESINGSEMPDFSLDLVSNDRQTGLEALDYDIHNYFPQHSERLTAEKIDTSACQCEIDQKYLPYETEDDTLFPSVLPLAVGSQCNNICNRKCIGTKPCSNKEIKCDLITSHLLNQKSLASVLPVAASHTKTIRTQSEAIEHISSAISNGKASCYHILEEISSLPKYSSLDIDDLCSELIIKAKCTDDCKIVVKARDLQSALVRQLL
Assay: PBM E-score (8-mer binding enrichment) (E-score (-0.5 to 0.5)); higher = stronger / more preferred TF binding
Details: protein concentration: 100 nM; construct: GST-full length
Procedure: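 Universal 'all 10-mer' protein binding microarrays (Agilent AMADID 015681) probed with GST-tagged S. cerevisiae TFs (full-length or DBD) made by in vitro transcription/translation (PURExpress), about 100-200 nM. Bound TF was detected with fluorescent anti-GST. Each ungapped 8-mer (which stands for itself and its reverse complement) is scored by the PBM enrichment score (E-score), a modified Wilcoxon-Mann-Whitney statistic from -0.5 to +0.5, computed with the Universal PBM Analysis Suite. Scale: above 0.35 generally sequence-specific binding.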

Row | Sequence | PBM E-score
1 | AGAGCTTC | -0.181
2 | CGGGGAAA | 0.0522
3 | ATCATTTC | 0.136
4 | CCGCGAAA | 0.0147
5 | CGCGTACA | -0.008
6 | CCACCATA | -0.0653
7 | ACGAAATA | 0.201
8 | CGAGCTTC | 0.258
9 | CCCACCCC | 0.0432
10 | GAGTGGGC | -0.294
11 | CGTAACAC | 0.124
12 | ATACCATA | 0.27
13 | CAGTAAGA | 0.194
14 | ACAGCTGT | 0.261
15 | AGCCAACT | -0.117
16 | TATGTGGA | 0.146
17 | TTAATAAA | 0.389
18 | GGGCAGTA | -0.0606
19 | ATCAATTA | 0.255
20 | TTCGCGAA | 0.343
21 | ATTCAAGA | 0.0376
22 | ATCTGGTG | 0.0268
23 | GGGTCCGA | -0.21
24 | CGATATTA | 0.352
25 | CGCGCACA | 0.257

Row | Sequence | PBM E-score
26 | CTGAGTAC | -0.06
27 | AAGGGGGT | -0.389
28 | CGCGAAAA | 0.246
29 | ATTACGTA | 0.392
30 | CATCGCGC | 0.051
31 | ACATATTA | 0.317
32 | AAGCCCAC | -0.0637
33 | GTAAGCGA | 0.281
34 | ATTCGGGG | 0.0825
35 | CTCTATAC | 0.0205
36 | AAAATTAG | 0.269
37 | AGCATGCC | -0.111
38 | ATAAGAAC | 0.205
39 | ATAAGATA | 0.264
40 | AAGTCATG | 0.0989
41 | CGCCGGCG | 0.301
42 | CGCGCAGA | 0.287
43 | ACTGCATC | -0.00501
44 | CAGCAACA | 0.186
45 | CTTCCGTC | -0.133
46 | CAGGTTAC | -0.0155
47 | AGACCGGA | -0.062
48 | CACTGGCG | -0.0107
49 | ATCATAGA | 0.146
50 | AAATTAAC | 0.0173

Row | Sequence | PBM E-score
51 | CACAGCCG | 0.0914
52 | CTTTGCAA | 0.0374
53 | GAGGCTTA | -0.0175
54 | CACCGTGG | -0.018
55 | GTAAGCAA | 0.345
56 | ACTAGATA | 0.0286
57 | AACGGAAT | 0.269
58 | ATTACATA | 0.296
59 | AATAATTA | 0.336
60 | GCAAATAC | 0.0468
61 | CAATACTA | 0.0552
62 | ACTGTCGA | 0.0753
63 | GTCTACGA | -0.0725
64 | ATATTATG | 0.268
65 | AAAGTCAT | 0.074
66 | GAAAATTA | 0.13
67 | AAACCCAT | 0.261
68 | GAATAACA | 0.252
69 | ATATAATC | 0.0826
70 | CCATAGTC | -0.0534
71 | AGTGTCTG | 0.15
72 | CGAGTGTA | -0.0885
73 | CAAATATA | -0.0118
74 | ACTCTCGA | 0.141
75 | AACGAAAT | 0.303

Row | Sequence | PBM E-score
76 | CTTGCAAA | 0.105
77 | ATAACGGA | 0.155
78 | TGCATACA | 0.0433
79 | CCACTGTC | -0.0971
80 | AATAAATG | 0.0809
81 | AATTATAA | 0.276
82 | AATCGAAG | 0.182
83 | CAGTCTGA | 0.0314
84 | GCTGATAA | 0.161
85 | AGCGCCAA | -0.0679
86 | ACTTACGG | 0.0069
87 | TAATCCAA | 0.255
88 | AAGAATGC | 0.0333
89 | CGGGACTA | -0.22
90 | ATTGCGCC | -0.061
91 | GGTAGCCA | -0.0237
92 | GTAATCCA | 0.277
93 | CGCGTGAC | 0.056
94 | ACATAACT | 0.0912
95 | CTCGCGGA | -0.155
96 | AGCTAGCA | -0.0255
97 | CAGTTGGG | -0.0373
98 | CTAGCTAA | -0.0595
99 | ACGAATAC | 0.132
100 | ATTGTCAG | 0.306

Row | Sequence | PBM E-score
101 | ACTGCGCG | 0.0621
102 | CCACTATC | -0.0188
103 | GCAGCTGA | 0.0932
104 | AATATATG | 0.236
105 | AAAATGGG | -0.157
106 | GACCCGGC | -0.0968
107 | CCGCGCAA | 0.0795
108 | GACCAAGC | 0.0511
109 | TCTTATAA | 0.0694
110 | AACCAGTT | 0.27
111 | GGGGTTCA | -0.191
112 | AATTATCA | 0.266
113 | CCGGAGAC | 0.036
114 | AGTGTAGC | -0.0088
115 | AAAATAAA | 0.128
116 | ACTGACAT | -0.0482
117 | CCAGCCAG | -0.207
118 | AATTACAC | 0.148
119 | GTATTGCA | -0.0639
120 | AGTGCGAG | -0.0178
121 | AATATCCC | -0.00553
122 | AAAGATAC | -0.051
123 | CGTTAGTC | 0.042
124 | ACGCCTCT | -0.183
125 | GGTAGTAC | -0.0112

Row | Sequence | PBM E-score
126 | CCTAATTA | 0.156
127 | GGCGACCC | -0.332
128 | ACATATAT | 0.155
129 | ACGAATTA | 0.0763
130 | CCGCGCGA | 0.295
131 | CAACATAC | 0.132
132 | TGAACTAA | -0.063
133 | CTGGACGC | 0.069
134 | TTAACAAA | 0.0927
135 | AATATCCA | 0.0727
136 | AAATCCAA | 0.115
137 | CTATCAAG | 0.0773
138 | CTTAAAGA | -0.0851
139 | CCAATTGC | -0.114
140 | CTCTCTTC | -0.215
141 | TAATCCCA | -0.0386
142 | TGATTACA | 0.275
143 | CAAACCGG | -0.0831
144 | AAGTCGAA | -0.0588
145 | ACATGACA | 0.159
146 | AAACCGCA | -0.213
147 | CGTCGCGA | 0.111
148 | AATTAATG | 0.242
149 | CCGGTCCG | -0.104
150 | TGCACTAA | 0.32

Row | Sequence | PBM E-score
151 | AATCTGCG | 0.00478
152 | ACAGCTGA | -0.0375
153 | CTTACAAA | 0.372
154 | GGGACGAA | -0.108
155 | CATGTGCG | 0.173
156 | AGGAGACT | -0.286
157 | ACTGATTA | 0.265
158 | AACGTAAC | -0.00693
159 | ACCATCCG | -0.081
160 | CCAAATGC | -0.0453
161 | AAAATATC | 0.198
162 | ATTGAATA | 0.281
163 | AATCACGT | 0.184
164 | CGGGGGCC | -0.42
165 | GCTGACAA | 0.412
166 | CTTTACCA | 0.00321
167 | GGGTAGAC | -0.191
168 | ACAATTGG | -0.0197
169 | AAATAATA | 0.248
170 | AGATCCCT | -0.312
171 | CCCGGACA | 0.039
172 | ATTTCCGA | 0.0803
173 | ATTATAAG | 0.186
174 | CAAACTAC | -0.0121
175 | CACGCGAG | 0.239

Row | Sequence | PBM E-score
176 | CGATACAC | 0.00183
177 | ACCCGCGA | 0.0834
178 | GTATAATA | 0.283
179 | GATTAACC | 0.02
180 | CATAGCGC | 0.26
181 | ACGGGCAA | -0.05
182 | CTTTGAAA | 0.116
183 | GATTGAGC | 0.0444
184 | ATCAGTTA | 0.212
185 | GCTGAGCC | -0.119
186 | AGCTTACC | -0.0175
187 | CCGGACTC | 0.281
188 | TAAATTTA | 0.154
189 | ATGATATC | 0.0971
190 | AGTTTCCG | 0.105
191 | CTTGCTAA | -0.13
192 | GACAGATA | 0.0715
193 | ACGCACTG | -0.0467
194 | ATATGATA | 0.285
195 | CCCTGTGA | -0.161
196 | ACAGCACG | -0.0152
197 | ACGTAGGG | -0.284
198 | GGGCATTA | -0.152
199 | AGCTCCAC | -0.0867
200 | CTATAATA | -0.101

Row | Sequence | PBM E-score
201 | ATTGGCTC | 0.0265
202 | CTGTCAGC | 0.118
203 | ACGCATGG | -0.215
204 | ACGTAATG | 0.147
205 | CGAGGCGA | 0.0962
206 | ACGATCGT | -0.0266
207 | AAAATTAC | 0.072
208 | CATTAACA | 0.16
209 | ATAAATAG | 0.121
210 | CCTGTGCC | -0.136
211 | AACGCGCT | 0.0463
212 | CATTAGTC | 0.217
213 | ATTGCCTG | 0.0283
214 | AAACTCAG | -0.00451
215 | AAAAATTT | 0.269
216 | ATTTATAC | 0.226
217 | AGAGTGTC | 0.198
218 | GTTACTCA | 0.182
219 | ATAAACAC | 0.15
